Measured values from PubChem BioAssay (Tox21).
Where “and” joins values, the source holds several entries; their conditions need not be identical. Equal entries are not always repeated. Records with an inconclusive call do not appear. Calls of active or inactive are those of the source. Unless noted, calls follow the shape of the dose curve; as a rule, active = well fitted curve in the direction sought with a large enough effect in the repeat runs; inconclusive = weak or mixed curves; inactive = no such curve, though single readings can be large; an effect the other way counts as inactive or inconclusive.

Assays:
[1] = qHTS assay for small molecule agonists of the p53 signaling pathway (AID 651631; calls by dose curve; also: nearly all actives have a fitted effect of over 15% in size)
Outline: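 HCT-116 cells carrying a stable p53 response element–beta-lactamase reporter were plated, rested 5 h at 37 °C, then exposed to compound in DMSO for 16 h at 37 °C; reporter activity was read as FRET substrate fluorescence after 2 h at room temperature.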

[2] = qHTS assay for small molecules that induce genotoxicity in human embryonic kidney cells expressing luciferase-tagged ATAD5 (AID 651632); also: nearly all actives have a fitted effect of over 15% in size
Outline: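 Test compounds were delivered by pin tool onto HEK293T reporter cells (2,000/well) expressing ATAD5 fused to luciferase. After 16 hr at 37C, 5% CO2, Amplite was added for 30 min at room temperature and luminescence was measured.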

[3] = qHTS assay for small molecules that induce genotoxicity in human embryonic kidney cells expressing luciferase-tagged ATAD5 - cell viability (AID 651634; calls by dose curve; also: nearly all actives have a fitted effect of over 25% in size)
Outline: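 Quantitative high-throughput format. HEK293T cells expressing ATAD5 fused to luciferase were plated at 2,000 cells/well and treated 15.5 hr with compound versus DMSO. Viability was determined by fluorescent live-cell protease substrate, 30 min at 37C.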

[4] = qHTS assay for small molecule disruptors of the mitochondrial membrane potential - cell viability (AID 720634; calls by dose curve;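 also: human HepG2 liver cancer cells; nearly all actives have a fitted effect of over 20% in size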)
Outline: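 Same-well counter-screen: following the MMP dye addition, CellTiter-Glo was added to 1 hr compound-treated HepG2 cells and luminescence read after 30 min at room temperature.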

[5] = qHTS assay for small molecule disruptors of the mitochondrial membrane potential (AID 720635)
Outline: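 HepG2 cells (2,000/well) attached overnight at 37C, then took compound for 1 hr at 37C, 5% CO2. Mito-MPS dye was added for 30 min; fluorescence was read at 490/535 nm (monomers) and 540/590 nm (aggregates).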

[6] = qHTS assay to test for compound auto fluorescence at 590 nm (red) in HepG2 cells (AID 720674)
Outline: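 Compound auto-fluorescence is scored relative to Rose Bengal sodium, measured at 540/590 nm in live HepG2 cultures after 1 hr compound contact (37 C, 5% CO2).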

[7] = qHTS assay to test for compound auto fluorescence at 535 nm (green) in HepG2 cells (AID 720675)
[8] = qHTS assay to test for compound auto fluorescence at 460 nm (blue) in HEK293 cells (AID 720678)
Outline: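 Blue-channel (Ex/Em 405/460 nm) intensity measured in HEK293 cultures after overnight compound exposure at 37C; signal expressed relative to triamterene. Cells plated 2,000 per well in 10% dialyzed FBS medium and allowed 4-5 hr to attach.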

[9] = qHTS assay to test for compound auto fluorescence at 590 nm (red) in HEK293 cells (AID 720679)
Outline: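 Red-channel autofluorescence (Ex/Em 540/590 nm; Rose Bengal sodium reference) was measured after overnight 37C, 5% CO2 exposure of attached HEK293 cells, 2,000 per well in medium with 10% dialyzed FBS.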

[10] = qHTS assay to test for compound auto fluorescence at 535 nm (green) in HEK293 cells (AID 720680)
[11] = qHTS assay to test for compound auto fluorescence at 460 nm (blue) in HEK293 cell free culture (AID 720681)
Outline: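 Test compounds were pinned into cell-free culture medium (DMEM with 10% FBS) and fluorescence was read directly at Ex/Em 405/460 nm. Signals were expressed as fluorescence equivalents of triamterene, with DMSO vehicle as control.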

[12] = qHTS assay to test for compound auto fluorescence at 590 nm (red) in HEK293 cell free culture (AID 720683)
Outline: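 Tox21 10K library compounds were pinned into cell-free DMEM with 10% FBS and fluorescence was read at excitation 540 nm. Activity is expressed as Rose Bengal sodium equivalency.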

[13] = qHTS assay to test for compound auto fluorescence at 590 nm (red) in HepG2 cell free culture (AID 720684)
Outline: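 Readout: intrinsic compound fluorescence at 590 nm emission after 540 nm excitation, scaled to Rose Bengal sodium. Matrix was cell-free MEM with 10% FBS; DMSO vehicle wells served as control.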

[14] = qHTS assay to test for compound auto fluorescence at 460 nm (blue) in HepG2 cell free culture (AID 720685)
Outline: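 Cell-free plates of MEM plus 10% FBS received 23 nL compound or DMSO vehicle; blue-channel (405/460 nm) intensity scored against triamterene as reference fluorophore.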

[15] = qHTS assay to test for compound auto fluorescence at 535 nm (green) in HepG2 cell free culture (AID 720686)
[16] = target: Glucocorticoid receptor (Homo sapiens) (UniProt P04150); test: qHTS assay to identify small molecule agonists of the glucocorticoid receptor (GR) signaling pathway (AID 720691; active = well fitted activation curve with a large enough effect in the signal ratio in the repeat runs, not every such curve was filed as active; the % refers to the signal ratio)
Outline: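 A HeLa cervical cancer line expressing GR and a glucocorticoid response element-driven beta-lactamase gene is treated with compounds for 18 h; LiveBLAzer B/G FRET substrate is then applied and fluorescence read.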

[17] = target: Glucocorticoid receptor (Homo sapiens) (UniProt P04150); test: qHTS assay to identify small molecule antagonists of the glucocorticoid receptor (GR) signaling pathway (AID 720692; active = well fitted inhibition curve with a large enough effect in the signal ratio in the repeat runs, not every such curve was filed as active; the % refers to the signal ratio)
Outline: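 GRE-bla HeLa line, dex-stimulated (5 nM final). Compound exposure 18 h, 37 C. Beta-lactamase FRET read after 2 h RT substrate.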

[18] = qHTS assay to identify small molecule antagonists of the glucocorticoid receptor (GR) signaling pathway - cell viability counter screen (AID 720693); also: nearly all actives have a fitted effect of over 55% in size
[19] = qHTS assay for identifying genotoxic compounds that show differential cytotoxicity against isogenic chicken DT40 cell lines with known DNA damage response pathways - wild type cell line (AID 743012); also: nearly all actives have a fitted effect of over 60% in size
Outline: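 300 wt DT40 cells/well; cpd (DMSO) pintool-transferred after ~0.5 h at 37 C/5% CO2; 40 h incubation; CellTiter-Glo added, 30 min RT; luminescence read.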

[20] = qHTS assay for identifying genotoxic compounds that show differential cytotoxicity against isogenic chicken DT40 cell lines with known DNA damage response pathways - Rev3 mutant cell line (AID 743014); also: nearly all actives have a fitted effect of over 55% in size
[21] = qHTS assay for identifying genotoxic compounds that show differential cytotoxicity against isogenic chicken DT40 cell lines with known DNA damage response pathways - Rad54/Ku70 mutant cell line (AID 743015); also: nearly all actives have a fitted effect of over 60% in size
[22] = qHTS assay to identify small molecule antagonists of the androgen receptor (AR) signaling pathway using the MDA cell line - cell viability counter screen (AID 743041; also: nearly all actives have a fitted effect of over 45% in size)
Outline: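 qHTS viability read-out; MDA-kb2 AR-luc; R1881-stimulated; 16 h exposure at 37C, 0% CO2; CellTiter-Fluor, 30 min; fluorescence intensity.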

[23] = qHTS assay to identify small molecule antagonists of the thyroid receptor (TR) signaling pathway - cell viability counter screen (AID 743064); also: nearly all actives have a fitted effect of over 50% in size
Outline: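 GH3.TRE-Luc rat pituitary cells carrying a TRE-luciferase reporter were treated with compound plus 1 nM T3 (final) for 23.5 h at 37 °C. Viability was then read in the same wells by CellTiter-Fluor fluorescence after a further 30 min.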

[24] = qHTS assay to identify small molecule antagonists of the thyroid receptor (TR) signaling pathway (AID 743065); also: nearly all actives have a fitted effect of over 55% in size
Outline: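 GH3.TRE-Luc rat pituitary cells carrying two TR response elements driving luciferase were plated for 4 h, given compound plus 1 nM T3 (final), and incubated 23.5 h at 37 C. ONE-Glo luminescence measured reporter inhibition; CellTiter-Fluor fluorescence tracked cytotoxicity.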

[25] = test system: thyroid hormone receptor (rat, GH3 cells); test: qHTS assay to identify small molecule agonists of the thyroid receptor (TR) signaling pathway (AID 743066; calls by dose curve)
[26] = qHTS assay to identify small molecule antagonists of the estrogen receptor alpha (ER-alpha) signaling pathway - cell viability counter screen (AID 743074; calls by dose curve;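 also: HEK293 cells carrying ER-alpha-UAS-bla reporter stimulated with 17beta-estradiol; nearly all actives have a fitted effect of over 45% in size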)
[27] = qHTS assay to identify small molecule antagonists of the estrogen receptor alpha (ER-alpha) signaling pathway using the BG1 cell line - cell viability counter screen (AID 743081);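 also: compound given together with 17beta-estradiol as the ER stimulus; nearly all actives have a fitted effect of over 45% in size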
[28] = qHTS assay to identify small molecule that activate the aryl hydrocarbon receptor (AhR) signaling pathway - cell viability counter screen (AID 743086);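 also: HepG2 liver cells carrying the AhR DRE luciferase reporter; nearly all actives have a fitted effect of over 45% in size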
Outline: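 HepG2-AhR-luc (HG2L7.5c1) cells, 4000/well, were preincubated 5 h at 37C, exposed to compound in qHTS format for 24 hr at 37C, then given CellTiter-Fluor for 30 min; viability was read as fluorescence in the reporter wells.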

[29] = qHTS assay to identify small molecule antagonists of the estrogen related receptor signaling pathway with the pleiotropic PPARgamma coactivator (PGC) from Tox21 10K library (AID 1224841; call rule not given here; also: actives are mostly falling curves and most rising ones were filed inactive; nearly all actives have a fitted effect of over 50% in size)
Outline: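 In the PGC/ERR line, DMSO solutions of test chemicals are pin-delivered to 2,000 cells/well six hours after dispensing. Following eighteen hours' incubation, One-Glo reagent is added and luminescence recorded.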

[30] = qHTS assay to identify small molecule agonists of the estrogen related receptor signaling pathway with the pleiotropic PPARgamma coactivator (PGC) from Tox21 10K library (AID 1224842); also: nearly all actives have a fitted effect of over 15% in size
Outline: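 PGC/ERR reporter cells (NTP line) were seeded 2,000 per well, rested 6 h at 37 C/5% CO2, then pin-dosed with compounds in DMSO for 18 h at 37 C; luciferase read by One-Glo luminescence after 30 min at room temperature.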

[31] = qHTS assay to identify small molecule antagonists of the estrogen related receptor (ERR) signaling pathway from Tox21 library (AID 1224848); also: nearly all actives have a fitted effect of over 50% in size
Outline: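 First, 2,000 ERR cells per well were plated and held 6 h at 37 C/5% CO2. Next, compounds in DMSO were pinned in and left 18 h at 37 C. Finally, ONE-Glo was added and luminescence read after 30 min at room temperature.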

[32] = qHTS assay to identify small molecule agonists of the estrogen related receptor (ERR) signaling pathway from Tox21 library (AID 1224849; calls by dose curve; also: nearly all actives have a fitted effect of over 15% in size); settings: ERR reporter cell line, ONE-Glo luciferase, 18 h; at 92.4 µM (top of the series) unless noted
Outline: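 Reporter cells (ERR, NTP source) treated with Tox21 10K compounds 18 h, 37 C. Readout: ONE-Glo luminescence, 30 min RT.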

[33] = qHTS assay to identify small molecule antagonists of the estrogen receptor alpha (ER-alpha) signaling pathway using the BG1 cell line in the presence of 0.1 nM 17-beta-estradiol - cell viability counter screen (AID 1259241); also: nearly all actives have a fitted effect of over 40% in size
Outline: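 VM7Luc4E2 cells (endogenous ER-alpha, 4×ERE-luciferase), hormone-starved 5 days in charcoal-stripped FBS, were treated with compounds plus 0.1 nM 17beta-estradiol for 22 hr at 37C; viability read in same wells as CellTiter-Fluor live-cell protease fluorescence.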

[34] = qHTS assay to identify small molecule antagonists of the androgen receptor (AR) signaling pathway using the MDA cell line in the presence of 0.5 nM R1881 - cell viability counter screen (AID 1259242); also: nearly all actives have a fitted effect of over 45% in size
Outline: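 Human breast carcinoma MDA-kb2 cells, cultured without CO2, receive compounds alongside 0.5 nM (final) R1881 agonist. After 16 hr at 37C, viability is taken as live-cell protease signal.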

[35] = target: Nuclear receptor subfamily 1 group I member 2 (Homo sapiens) (UniProt O75469); test: Human pregnane X receptor (PXR) small molecule agonists, qHTS assay (AID 1346982); also: nearly all actives have a fitted effect of over 35% in size
Outline: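 After plating in 5% charcoal-stripped FBS and a 5 hr rest, PXR-Luc HepG2 cells received compounds in DMSO. Following 24 hr at 37 C, ONE-Glo was added and light output read.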

[36] = target: Acetylcholinesterase (Homo sapiens) (UniProt P22303); test: Acetylcholinesterase (AChE) small molecule antagonists: colormetric cell-based qHTS assay (AID 1347395; calls by dose curve; also: nearly all actives have a fitted effect of over 30% in size)
Outline: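 SH-SY5Y cells, plated overnight at 37 C, were exposed to compounds for 30 min at 37 C and 5% CO2. Acetylthiocholine plus DTNB was then added, and thiocholine from endogenous AChE was quantified colorimetrically after 90 min at 37 C.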

[37] = target: Acetylcholinesterase (Homo sapiens) (UniProt P22303); test: Acetylcholinesterase (AChE) small molecule antagonists: enzyme-based qHTS assay (AID 1347397; calls by dose curve; also: nearly all actives have a fitted effect of over 55% in size); settings: Potency: AChE enzyme activity inhibition; outcome: AChE enzyme activity inhibition
Outline: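 Tox21 library chemicals are tested in qHTS format against recombinant human AChE. The enzyme, dispensed at 50 mU/mL, sits with compound for 30 min at room temperature. A DTNB–acetylthiocholine cocktail follows, and colour is read after 10 min.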

[38] = target: Acetylcholinesterase (Homo sapiens) (UniProt P22303); test: Acetylcholinesterase (AChE) small molecule antagonists: fluorescence cell-based qHTS assay (AID 1347398; calls by dose curve; also: nearly all actives have a fitted effect of over 50% in size); settings: Potency: AChE activity; outcome: AChE activity
Outline: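 Cellular AChE inhibition: SH-SY5Y cells treated with test chemical for 30 min at 37 C, then acetylthiocholine hydrolysis followed over 40 min at room temperature via thiocholine-reactive Thiolite Green fluorescence (490/520 nm).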

[39] = target: Acetylcholinesterase (Homo sapiens) (UniProt P22303); test: Acetylcholinesterase (AChE) small molecule antagonists: enzyme-based qHTS assay with human liver microsomes (AID 1347399; calls by dose curve; also: nearly all actives have a fitted effect of over 60% in size); settings: Potency: qHTS inhibition; outcome: qHTS inhibition
Outline: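 Recombinant human AChE (50 mU/mL in the enzyme mix) and human liver microsomes (0.25 mg/mL final) were preincubated with compound and NADPH (0.25 mg/mL final) for 30 min at 37 C. Acetylthiocholine/DTNB was then added; thiocholine was read colorimetrically after 10 min at room temperature.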
% is scaled to controls: 0 for no effect and ±100 for the full control effect.

Chain of Glucocorticoid receptor (Homo sapiens) (P04150 whole entry, looked up): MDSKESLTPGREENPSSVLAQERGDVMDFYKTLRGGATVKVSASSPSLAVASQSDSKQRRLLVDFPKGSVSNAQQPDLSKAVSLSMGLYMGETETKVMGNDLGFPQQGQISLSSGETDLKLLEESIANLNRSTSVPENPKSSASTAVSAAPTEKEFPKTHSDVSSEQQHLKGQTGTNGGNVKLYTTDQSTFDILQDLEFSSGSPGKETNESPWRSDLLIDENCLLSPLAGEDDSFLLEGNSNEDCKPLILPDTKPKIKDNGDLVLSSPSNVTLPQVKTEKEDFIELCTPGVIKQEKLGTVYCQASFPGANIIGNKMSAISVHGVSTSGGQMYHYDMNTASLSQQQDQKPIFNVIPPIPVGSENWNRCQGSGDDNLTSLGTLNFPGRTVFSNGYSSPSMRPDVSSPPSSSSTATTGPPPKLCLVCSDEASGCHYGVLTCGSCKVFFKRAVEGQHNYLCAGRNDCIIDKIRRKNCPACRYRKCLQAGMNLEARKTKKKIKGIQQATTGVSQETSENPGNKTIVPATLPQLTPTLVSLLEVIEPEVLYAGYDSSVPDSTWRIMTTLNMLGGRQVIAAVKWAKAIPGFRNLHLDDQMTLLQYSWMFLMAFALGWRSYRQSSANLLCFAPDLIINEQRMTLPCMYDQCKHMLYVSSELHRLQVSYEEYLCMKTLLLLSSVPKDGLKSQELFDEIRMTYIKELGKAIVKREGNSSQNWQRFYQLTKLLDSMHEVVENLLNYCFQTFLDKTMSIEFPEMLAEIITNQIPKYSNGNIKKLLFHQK
Chain of Acetylcholinesterase (Homo sapiens) (P22303 whole entry, looked up): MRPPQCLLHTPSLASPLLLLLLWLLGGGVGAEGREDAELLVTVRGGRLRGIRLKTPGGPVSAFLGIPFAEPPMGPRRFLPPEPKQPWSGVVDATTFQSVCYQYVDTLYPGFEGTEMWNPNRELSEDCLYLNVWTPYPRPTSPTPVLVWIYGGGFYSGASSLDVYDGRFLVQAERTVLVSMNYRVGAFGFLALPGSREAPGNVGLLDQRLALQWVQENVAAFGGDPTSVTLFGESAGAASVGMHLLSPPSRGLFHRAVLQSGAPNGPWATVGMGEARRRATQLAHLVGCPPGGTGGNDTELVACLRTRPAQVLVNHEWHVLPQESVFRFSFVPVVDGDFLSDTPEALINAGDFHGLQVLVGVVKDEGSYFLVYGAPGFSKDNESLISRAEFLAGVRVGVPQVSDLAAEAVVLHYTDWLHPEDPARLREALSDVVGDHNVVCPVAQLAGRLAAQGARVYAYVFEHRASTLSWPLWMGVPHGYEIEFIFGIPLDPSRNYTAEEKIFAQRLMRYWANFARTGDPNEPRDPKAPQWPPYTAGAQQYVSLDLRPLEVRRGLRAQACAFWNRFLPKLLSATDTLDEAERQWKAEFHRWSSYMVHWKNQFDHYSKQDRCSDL
Chain of Nuclear receptor subfamily 1 group I member 2 (Homo sapiens) (O75469 whole entry, looked up): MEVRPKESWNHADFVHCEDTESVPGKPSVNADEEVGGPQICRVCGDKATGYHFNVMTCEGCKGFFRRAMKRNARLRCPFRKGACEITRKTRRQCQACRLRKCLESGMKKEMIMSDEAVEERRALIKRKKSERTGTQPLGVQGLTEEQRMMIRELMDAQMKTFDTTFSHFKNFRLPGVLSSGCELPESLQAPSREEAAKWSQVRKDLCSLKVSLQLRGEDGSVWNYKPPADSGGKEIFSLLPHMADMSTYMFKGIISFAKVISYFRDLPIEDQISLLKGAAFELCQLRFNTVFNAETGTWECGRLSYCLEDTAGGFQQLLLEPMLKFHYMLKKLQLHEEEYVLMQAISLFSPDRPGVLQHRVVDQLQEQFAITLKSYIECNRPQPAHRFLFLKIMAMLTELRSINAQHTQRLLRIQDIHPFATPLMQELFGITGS

O=C(O)/C=C/C(=O)O
inactive: Potency [1] | Potency [2] | Potency [3] | Potency [4] | Potency [5] | outcome [6] | Potency [7] | Potency [8] | outcome [9] | Potency [10] | Potency [11] | outcome [12] | outcome [13] | Potency [14] | Potency [15] | Potency [16] | Potency [17] | Potency [18] | Potency [19] | Potency [20] | Potency [21] | Potency [22] | Potency [23] | Potency [24] | Potency [25] | Potency [26] | Potency [27] | Potency [28] | Potency [29] | Potency [30] | Potency [31] | activity change, positive = activation [32] 4.47% and 1.26% | Potency [33] | Potency [34] | Potency [35] | Potency [36] | Potency [37] | Potency [38] | Potency [39]
